What was measured:
Experiment in all cases: DAPPL (digital affinity profiling via proximity ligation, sequencing); 10 mM Tris-HCl pH 7.5, 50 mM NaCl, 1 mM DTT, 4% glycerol, room temperature, 30 min; GST-TFs on glutathione beads, 16-mer random dsDNA library, 0.1% formaldehyde crosslink after washing; high values mean tight binding
Details in all cases: protein: recombinant; tags: N-terminal GST; dsDNA, one strand shown
SPIC = target: T1, SPIC (Homo sapiens, UniProt Q8N5J4 1-248)
T1 sequence: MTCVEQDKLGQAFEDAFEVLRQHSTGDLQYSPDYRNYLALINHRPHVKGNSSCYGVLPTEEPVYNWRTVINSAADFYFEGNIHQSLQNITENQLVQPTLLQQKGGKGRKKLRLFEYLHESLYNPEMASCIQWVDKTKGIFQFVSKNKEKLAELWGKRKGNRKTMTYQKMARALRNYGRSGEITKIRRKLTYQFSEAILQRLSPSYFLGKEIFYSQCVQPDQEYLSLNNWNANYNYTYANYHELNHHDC
In short: (§1)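 Human transcription factors were made in yeast as GST fusions, captured on glutathione beads and barcoded with DNA. With a tag-only sample included, the pool was incubated with 200 nmole of a random double-stranded 16-mer DNA library in Tris/NaCl/DTT/glycerol buffer at room temperature for 30 min, then crosslinked with 0.1% formaldehyde after washing, ligated by proximity, amplified and sequenced. For binding signal, each hexamer's read frequency for a factor is divided by its frequency for the tag-only sample.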

ELK4 = target: T2, ELK4 (Homo sapiens, UniProt P28324-2 1-405)
T2 sequence: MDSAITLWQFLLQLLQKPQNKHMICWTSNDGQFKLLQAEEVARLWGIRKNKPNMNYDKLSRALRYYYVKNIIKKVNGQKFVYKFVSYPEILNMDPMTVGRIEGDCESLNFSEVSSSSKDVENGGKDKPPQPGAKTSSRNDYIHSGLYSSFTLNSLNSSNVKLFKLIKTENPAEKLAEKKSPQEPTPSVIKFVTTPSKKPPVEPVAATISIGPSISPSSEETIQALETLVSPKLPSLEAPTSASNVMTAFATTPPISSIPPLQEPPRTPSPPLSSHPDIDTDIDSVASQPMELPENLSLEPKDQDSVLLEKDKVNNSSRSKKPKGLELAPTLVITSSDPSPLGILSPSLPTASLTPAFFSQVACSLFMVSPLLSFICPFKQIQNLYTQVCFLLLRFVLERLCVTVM
In short: as §1

ETV2 = target: T3, ETV2 (Homo sapiens, UniProt O00321 1-342)
T3 sequence: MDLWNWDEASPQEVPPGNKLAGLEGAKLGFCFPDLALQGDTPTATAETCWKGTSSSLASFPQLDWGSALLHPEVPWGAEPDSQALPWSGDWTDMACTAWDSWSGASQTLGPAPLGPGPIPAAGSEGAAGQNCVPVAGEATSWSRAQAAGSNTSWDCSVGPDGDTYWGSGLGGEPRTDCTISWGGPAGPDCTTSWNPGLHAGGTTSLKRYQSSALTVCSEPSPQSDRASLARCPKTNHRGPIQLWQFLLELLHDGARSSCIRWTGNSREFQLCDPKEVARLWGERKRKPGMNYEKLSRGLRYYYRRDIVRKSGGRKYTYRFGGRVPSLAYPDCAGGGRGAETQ
In short: as §1

ERF = target: T4, ERF (Homo sapiens, UniProt P50548 1-548)
T4 sequence: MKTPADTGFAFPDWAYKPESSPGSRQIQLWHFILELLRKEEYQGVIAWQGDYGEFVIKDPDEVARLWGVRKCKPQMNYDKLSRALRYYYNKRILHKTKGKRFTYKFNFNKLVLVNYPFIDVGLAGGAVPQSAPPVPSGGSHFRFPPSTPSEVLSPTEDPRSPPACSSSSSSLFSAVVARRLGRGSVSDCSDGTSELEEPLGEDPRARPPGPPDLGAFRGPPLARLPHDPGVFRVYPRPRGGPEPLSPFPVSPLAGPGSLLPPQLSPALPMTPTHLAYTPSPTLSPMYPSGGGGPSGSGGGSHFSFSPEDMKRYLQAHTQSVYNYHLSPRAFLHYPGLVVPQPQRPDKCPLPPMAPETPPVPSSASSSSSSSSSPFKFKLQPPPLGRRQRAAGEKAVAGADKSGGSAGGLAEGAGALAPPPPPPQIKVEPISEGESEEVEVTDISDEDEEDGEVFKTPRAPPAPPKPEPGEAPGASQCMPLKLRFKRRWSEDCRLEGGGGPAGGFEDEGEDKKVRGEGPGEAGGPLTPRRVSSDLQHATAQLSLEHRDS
In short: as §1

SPDEF = target: T5, SPDEF (Homo sapiens, UniProt O95238 1-335)
T5 sequence: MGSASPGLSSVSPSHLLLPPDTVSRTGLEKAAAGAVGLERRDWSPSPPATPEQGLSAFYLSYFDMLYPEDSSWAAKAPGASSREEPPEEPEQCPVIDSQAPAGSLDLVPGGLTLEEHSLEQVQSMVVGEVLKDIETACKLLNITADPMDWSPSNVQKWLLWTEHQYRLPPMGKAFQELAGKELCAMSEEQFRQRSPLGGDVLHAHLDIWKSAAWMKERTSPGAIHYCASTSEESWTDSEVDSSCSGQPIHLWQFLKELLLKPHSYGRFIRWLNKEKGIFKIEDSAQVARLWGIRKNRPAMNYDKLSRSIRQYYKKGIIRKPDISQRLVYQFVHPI
In short: as §1

ETV7 = target: T6, ETV7 (Homo sapiens, UniProt Q9Y603 1-341)
T6 sequence: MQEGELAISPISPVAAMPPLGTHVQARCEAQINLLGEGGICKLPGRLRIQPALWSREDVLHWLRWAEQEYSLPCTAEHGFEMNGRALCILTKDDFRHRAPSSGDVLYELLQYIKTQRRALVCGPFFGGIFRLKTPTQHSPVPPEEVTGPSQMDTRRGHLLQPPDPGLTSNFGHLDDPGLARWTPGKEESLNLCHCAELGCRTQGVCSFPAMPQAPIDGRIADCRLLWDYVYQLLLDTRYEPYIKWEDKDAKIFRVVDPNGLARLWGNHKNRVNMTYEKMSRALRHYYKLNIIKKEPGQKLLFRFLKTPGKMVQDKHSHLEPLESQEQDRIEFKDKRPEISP
In short: as §1

SPI1 = SPI1 (Homo sapiens, UniProt P17947 1-270)
In short: as §1

SPIB = SPIB (Homo sapiens, UniProt Q01892 1-262)
Chain of SPIB (Q01892 whole entry): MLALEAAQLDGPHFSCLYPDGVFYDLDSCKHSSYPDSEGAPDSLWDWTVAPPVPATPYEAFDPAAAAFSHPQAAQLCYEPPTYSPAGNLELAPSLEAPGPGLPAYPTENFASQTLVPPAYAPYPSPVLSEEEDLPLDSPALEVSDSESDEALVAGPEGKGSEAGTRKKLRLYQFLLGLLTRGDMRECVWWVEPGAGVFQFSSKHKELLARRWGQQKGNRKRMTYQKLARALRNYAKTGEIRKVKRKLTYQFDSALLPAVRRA
In short: as §1

ELK3 = target: T7, ELK3 (Homo sapiens, UniProt P41970 1-407)
T7 sequence: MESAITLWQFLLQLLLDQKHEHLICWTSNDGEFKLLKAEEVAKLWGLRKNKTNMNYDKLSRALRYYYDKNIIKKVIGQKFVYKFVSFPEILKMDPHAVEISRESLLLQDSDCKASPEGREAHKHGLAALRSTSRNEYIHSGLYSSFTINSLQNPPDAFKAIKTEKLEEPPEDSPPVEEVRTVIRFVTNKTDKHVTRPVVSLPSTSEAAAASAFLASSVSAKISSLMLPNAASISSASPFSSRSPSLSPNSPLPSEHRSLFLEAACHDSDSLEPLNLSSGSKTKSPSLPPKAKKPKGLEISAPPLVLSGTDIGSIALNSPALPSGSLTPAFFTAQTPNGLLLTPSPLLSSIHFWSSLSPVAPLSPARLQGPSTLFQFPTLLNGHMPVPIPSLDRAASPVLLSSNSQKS
In short: as §1

FEV = target: T8, FEV (Homo sapiens, UniProt Q99581 1-238)
T8 sequence: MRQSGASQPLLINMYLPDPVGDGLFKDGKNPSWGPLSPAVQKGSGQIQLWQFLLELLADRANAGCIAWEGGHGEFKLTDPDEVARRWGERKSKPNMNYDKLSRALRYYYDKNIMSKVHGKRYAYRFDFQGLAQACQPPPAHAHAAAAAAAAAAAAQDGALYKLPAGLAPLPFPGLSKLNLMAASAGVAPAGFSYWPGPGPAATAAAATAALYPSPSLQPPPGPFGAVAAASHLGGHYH
In short: as §1

ELF3 = target: T9, ELF3 (Homo sapiens, UniProt P78545 1-371)
T9 sequence: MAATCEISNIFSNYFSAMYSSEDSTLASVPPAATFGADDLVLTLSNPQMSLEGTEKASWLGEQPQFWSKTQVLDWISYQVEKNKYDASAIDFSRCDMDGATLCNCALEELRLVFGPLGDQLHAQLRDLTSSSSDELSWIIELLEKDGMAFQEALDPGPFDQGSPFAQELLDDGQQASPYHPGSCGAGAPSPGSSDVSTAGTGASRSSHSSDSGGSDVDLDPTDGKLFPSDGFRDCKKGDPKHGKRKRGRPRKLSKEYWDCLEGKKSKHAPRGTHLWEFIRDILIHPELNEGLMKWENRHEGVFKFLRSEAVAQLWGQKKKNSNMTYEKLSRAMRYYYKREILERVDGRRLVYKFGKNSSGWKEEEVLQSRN
In short: as §1

ETV3L = target: T10, ETV3L (Homo sapiens, UniProt Q6ZN32 1-361)
T10 sequence: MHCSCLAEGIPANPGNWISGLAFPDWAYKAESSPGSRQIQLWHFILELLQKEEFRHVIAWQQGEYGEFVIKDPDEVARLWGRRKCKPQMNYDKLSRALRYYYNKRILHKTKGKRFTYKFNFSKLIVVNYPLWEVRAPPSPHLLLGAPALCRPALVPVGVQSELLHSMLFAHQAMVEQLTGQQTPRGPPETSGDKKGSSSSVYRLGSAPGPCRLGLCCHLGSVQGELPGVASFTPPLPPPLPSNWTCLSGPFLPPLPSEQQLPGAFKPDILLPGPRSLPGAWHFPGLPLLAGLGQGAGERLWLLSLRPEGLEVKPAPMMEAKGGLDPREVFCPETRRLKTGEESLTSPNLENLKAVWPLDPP
In short: as §1

| Sequence | binding signal (SPIC) | binding signal (ELK4) | binding signal (ETV2) | binding signal (ERF) | binding signal (SPDEF) | binding signal (ETV7) | binding signal (SPI1) | binding signal (SPIB) | binding signal (ELK3) | binding signal (FEV) | binding signal (ELF3) | binding signal (ETV3L) |
| --- | --- | --- | --- | --- | --- | --- | --- | --- | --- | --- | --- | --- |
| CGACAG | 1.01 fold enrichment (6-mer frequency, TF over GST control) | 1.03 fold enrichment (6-mer frequency, TF over GST control) | 1.07 fold enrichment (6-mer frequency, TF over GST control) | 1.07 fold enrichment (6-mer frequency, TF over GST control) | 1.01 fold enrichment (6-mer frequency, TF over GST control) | 1.08 fold enrichment (6-mer frequency, TF over GST control) | – | – | – | – | – | – |
| GGCGTT | 1.08 fold enrichment (6-mer frequency, TF over GST control) | – | 1.13 fold enrichment (6-mer frequency, TF over GST control) | 1.01 fold enrichment (6-mer frequency, TF over GST control) | – | – | 1.03 fold enrichment (6-mer frequency, TF over GST control) | 1.05 fold enrichment (6-mer frequency, TF over GST control) | 1.02 fold enrichment (6-mer frequency, TF over GST control) | 1.01 fold enrichment (6-mer frequency, TF over GST control) | 1.1 fold enrichment (6-mer frequency, TF over GST control) | 1.09 fold enrichment (6-mer frequency, TF over GST control) |

Source: article PMC7862700, “An all-to-all approach to the identification of sequence-specific readers for epigenetic DNA modifications on cytosine”
